PubChem BioAssay AID1345085 (National Center for Advancing Translational Sciences (NCATS), 2018)
Results filed as inconclusive are left out. Activity calls are given as the source filed them. Calls follow the shape of the dose curve; as a rule, active = well fitted cell-killing curve with a large enough effect; inconclusive = small, poorly fitted or top-dose-only effect, or effect the other way; inactive = no such curve, though single readings can be large or run the other way. *1 amine or outer side, *2 acyl side, *3 side chain or, on linkers, in order; H or OH if unused. Where a SMILES comes first, the peptide text is derived from it. Bridges are numbered along the chain shown (N, C = ends). Roman numbers before positions name the chains, in order. [ ]: non-standard residue; d: D form. Actinocin(9to1) = Cc1c2oc3c(C)ccc(C(=O)[*:1])c3nc-2c(C(=O)[*:2])c(N)c1=O; NMeV = CN[C@H](C(=O)O)C(C)C; Sar = CNCC(=O)O

These compounds were tested on JEG-3 (assay: Confirmatory qHTS for gynecologic anti-cancer compounds from libraries of approved drugs and bioactive compounds). Conditions: gynecologic cancer cell panel viability, ATPlite luminescence, 48 h; series mostly up to 57.6 µM; activity change, negative = viability loss: at the top concentration.
Procedure, shortened: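 ATPlite luminescence read-out of cell viability; IC50 from 11-point 1:3 titrations, 57.5 uM to 0.977 nM, 48 h compound exposure at 37 C, 5% CO2. Cells seeded at 1,000/well 16 h before dosing.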
% is scaled to controls: 0 for no effect and ±100 for the full control effect; potency is read from the fitted curve at half-maximal effect.
Also: nearly all actives have a fitted effect of over 55% in size.

| SMILES | Potency | activity change, negative = viability loss |
| --- | --- | --- |
| Cc1cc(C2CCCCC2)n(O)c(=O)c1 | 11.1 µM (active) |  |
| O=C(Nc1cccnc1)N1CCC(Cc2cccc(Oc3ccc(C(F)(F)F)cn3)c2)CC1 | 7.69 µM (active) |  |
| CC(Oc1ccc2[nH]nc(/C=C/c3cnn(CCO)c3)c2c1)c1c(Cl)cncc1Cl (configuration not stated) | 6.85 µM (active) |  |
| COc1cc2ncnc(Nc3ccc(F)c(Cl)c3)c2cc1OCCCN1CCOCC1 |  | 4.26% (inactive) |
| Cc1c2oc3c(C)ccc(C(=O)N[C@@H]4C(=O)N[C@H](C(C)C)C(=O)N5CCC[C@H]5C(=O)N(C)CC(=O)N(C)[C@@H](C(C)C)C(=O)O[C@@H]4C)c3nc-2c(C(=O)N[C@@H]2C(=O)N[C@H](C(C)C)C(=O)N3CCC[C@H]3C(=O)N(C)CC(=O)N(C)[C@@H](C(C)C)C(=O)O[C@@H]2C)c(N)c1=O (I: T[dV]P[Sar][NMeV] / II: T[dV]P[Sar][NMeV]; ester I:1-I:C, II:1-II:C; linker I:N-II:N via Actinocin(9to1)) | 1.09 µM (active) |  |
| CC[C@@]1(O)C(=O)OCc2c1cc1n(c2=O)Cc2c-1nc1ccccc1c2/C=N/OC(C)(C)C | 0.0217 µM (active) |  |
| Cc1cnc(Nc2ccc(CN3CCOCC3)cc2)nc1Nc1cccc(S(=O)(=O)NC(C)(C)C)c1 | 9.68 µM (active) |  |
| CCN(CC)CCNC(=O)c1c(C)[nH]c(/C=C2\C(=O)Nc3ccc(F)cc32)c1C | 25.1 µM (active) |  |
| COc1cc2c(cc1-c1c(C)noc1C)ncc1[nH]c(=O)n(C(C)c3ccccn3)c12 (configuration not stated) | 3.06 µM (active) |  |
| CN1C2CCC1CC(OC(=O)[C@H](CO)c1ccccc1)C2 (some centres not stated) |  | -20.9% (inactive) |
| COc1cccc2c1C(=O)c1c(O)c3c(c(O)c1C2=O)C[C@@](O)(C(=O)CO)C[C@@H]3O[C@H]1C[C@H](N)[C@H](O[C@@H]2CCCCO2)[C@H](C)O1 | 13.7 µM (active) |  |
| Nc1ncn([C@@H]2O[C@H](CO)[C@@H](O)[C@H]2O)c(=O)n1 |  | -6.25% (inactive) |
| CCCCc1nc2cc(/C=C/C(=O)NO)ccc2n1CCN(CC)CC | 1.53 µM (active) |  |
| CC(C)Nc1cc(-c2c[nH]c(C(=O)N[C@H](CO)c3cccc(Cl)c3)c2)c(Cl)cn1 | 27.3 µM (active) |  |
| C[C@]12CCC(=O)C=C1CC[C@@H]1[C@@H]2[C@@H](O)C[C@@]2(C)[C@H]1CC[C@]2(O)C(=O)CO |  | 15.1% (inactive) |
| CC(C)CC(=O)Nc1n[nH]c2c1CN(C(=O)C1CCN(C)CC1)C2(C)C | 1.09 µM (active) |  |

| SMILES | Potency | activity change, negative = viability loss |
| --- | --- | --- |
| CN1CCN(CCOc2cc(OC3CCOCC3)c3c(Nc4c(Cl)ccc5c4OCO5)ncnc3c2)CC1 |  | -25% (inactive) |
| Nc1ccn([C@@H]2O[C@H](CO)[C@@H](O)C2(F)F)c(=O)n1 |  | -23.6% (inactive) |
| Cn1cnc2c(F)c(Nc3ccc(Br)cc3F)c(C(=O)NOCCO)cc21 |  | -1.43% (inactive) |
| COc1cc2c(NC3CCN(C(C)C)CC3)nc(C3CCCCC3)nc2cc1OCCCN1CCCC1 | 10.9 µM (active) |  |
| CC(C)C[C@H](NC(=O)[C@H](Cc1ccccc1)NC(=O)c1cnccn1)B(O)O | 0.217 µM (active) |  |
| Nc1ncnc2c1ncn2[C@@H]1O[C@H](CO)C[C@H]1O |  | 23.9% (inactive) |
| Nc1nccc(Oc2ccc(NC(=O)c3c[nH]cc(-c4ccc(F)cc4)c3=O)cc2F)c1Cl | 4.32 µM (active) |  |
| C=CC(=O)Nc1cc2c(Nc3ccc(F)c(Cl)c3)ncnc2cc1OCCCN1CCOCC1 | 27.3 µM (active) |  |
| CN(C)c1ccc(-c2nc3ncc(Cl)c(N4CCN(CC(=O)Nc5nccs5)CC4)c3[nH]2)cc1 |  | -24.9% [at 19.5 µM] (inactive) |
| CNC(=O)CN1CCC(Oc2cc3c(Nc4cccc(Cl)c4F)ncnc3cc2OC)CC1 |  | -23.5% (inactive) |
| FC(F)(F)c1ccc(/C=C/c2nc(COc3ccc(CCCCn4ccnn4)cc3)co2)cc1 | 0.0172 µM (active) |  |
| COC(=O)c1ccc2c(C(=Nc3ccc(N(C)C(=O)CN4CCN(C)CC4)cc3)c3ccccc3)c(O)[nH]c2c1 |  | 10.5% (inactive) |
| O=C(c1ccc(/C=C/c2n[nH]c3ccccc23)cc1)N1CCNCC1 | 24.3 µM (active) |  |
| CS(=O)(=O)c1ccc(C(=O)Nc2ccc(Cl)c(-c3ccccn3)c2)c(Cl)c1 |  | -1.27% (inactive) |
| Nc1ccccc1NC(=O)c1ccc(CNc2nccc(-c3cccnc3)n2)cc1 | 2.17 µM (active) |  |
| OC[C@H]1O[C@@H](n2cnc3c(=S)nc[nH]c32)[C@H](O)[C@@H]1O | 4.85 µM (active) |  |
